Assay [1] deals with Arylsulfatase A (Homo sapiens) (UniProt P15289). In words: qHTS screen for enhancers of Arylsulfatase A (ASA1): LOPAC Validation Assay (AID 720538). Further: potency means the concentration at half of the fitted maximal effect. To be noted: ASA enzyme activity, LOPAC qHTS enhancer assay; series mostly up to 57.5 µM. Summed up:
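Read-out: fluorescence at Ex=525/Em=598 nm after 1N NaOH final stop. Patient fibroblasts carrying ASA-I179S had 48h compound exposure, then 14h room-temperature pNCS hydrolysis (0.5mM final) in lysis buffer. Signal increase = enhanced activity.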
For orientation: Quantitative high-throughput screening tests each substance at several concentrations.

Assay [2] in a line: qHTS for compounds that reverse cellular toxicity of Amyloid beta (A-beta) peptide in yeast: LOPAC Validation Assay (AID 720559). Conditions: yeast expressing A-beta; series mostly up to 46.1 µM. The method in brief:
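OD600 growth readout after 48 hr at 30 C; A-beta-toxic yeast plus pinned compounds in medium. Normalization: DMSO = negative, equimolar FeCl3 + clioquinol = positive.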

The nature of assay [3]: qHTS for Activators of Parkin Expression: LOPAC Validation Assay (NLuc Reporter) (AID 720572; further: potency means the concentration at half of the fitted maximal effect). To be noted: Parkin promoter NanoLuc reporter cells, luminescence; series mostly up to 46.1 µM. Summed up: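 Parkin promoter-driven FLuc/NLuc neuronal reporter cells; 24 h plating, 7-pt dose response, 24 h at 37 C/5% CO2; FLuc then NanoLuc reagent, 10 min each, luminescence; DMSO/positive control normalized.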

Assay [4] concerns the target T1, Hexokinase-4 (Homo sapiens) + Glucokinase regulatory protein (Homo sapiens) (UniProt P35557+Q14397). In words: qHTS assay for inhibitors of recombinant human GCK-GKRP interaction: Diaphorase-coupled assay (AID 743205). To be noted: G6PDH/diaphorase resorufin fluorescence; series mostly up to 57.5 µM. Summed up:
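Resorufin fluorescence (525/590 nm), read each minute over 30 min, reports GCK activity coupled via G6PDH and diaphorase. Reaction: 10 nM GST-GCK, 10 nM FLAG-GKRP, 5 mM glucose, 0.4 mM ATP, 0.15 mM NADP+, 0.1 mM resazurin.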

Assay [5] has as its target T1, Hexokinase-4 (Homo sapiens) + Glucokinase regulatory protein (Homo sapiens). Put plainly: qHTS assay for inhibitors of recombinant human GCK-GKRP interaction: ADP-Glo assay (AID 743206). Conditions: ADP-Glo luminescence, 60 min, 0% = vehicle-only wells with enzyme present; series mostly up to 76.9 µM. The method in brief: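 GST-GCK and FLAG-GKRP (15 nM each in the dispensed mix, with 2 uM S6P) react with 0.4 mM ATP and 5 mM glucose (final) in Hepes pH 7.6 for 60 min at room temperature. ADP is measured by ADP-Glo luminescence.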

Assay [6] has the same target. In words: qHTS assay for inhibitors of recombinant human GCK-GKRP interaction: HTRF assay (AID 743207). To be noted: recombinant GCK-GKRP HTRF binding, 60 min; series mostly up to 57.5 µM. The method in brief:
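HTRF read-out (ex 320 nm; 615/665 nm emission) after 60 min RT equilibration of 5 nM GST-GCK, 5 nM FLAG-GKRP, 2 uM S6P, compound and anti-FLAG/anti-GST detection antibodies; signal normalized between DMSO wells with and without GCK.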

Assay [7] in a line: qHTS for Activators of Parkin Expression: LOPAC Validation Assay (FLuc Reporter) (AID 720573). Conditions: Cell line, PRKN promoter firefly luciferase reporter, vehicle wells = 0, positive control = 100%; series mostly up to 46.1 µM. The method in brief: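 FLuc luminescence read-out from a neuronal line expressing a Parkin-promoter-driven coincidence reporter. Cells treated 24 h at 37 C, 5% CO2 with compounds at 7 concentrations; signal increase normalized to DMSO and positive control.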

Potency and outcome data for 29 compounds are collected here from PubChem BioAssay (NCATS).

Structures are written as SMILES. Records with an inconclusive call do not appear. Activity calls are given as the source filed them. The call rests on the fitted dose curve; in most records, active means well fitted curve in the direction sought with a large enough effect; inconclusive means small, poorly fitted or top-dose-only effect, or another doubt; inactive means no such curve, though single readings can be large; an effect the other way counts as inactive or inconclusive.

Sequence of Arylsulfatase A (Homo sapiens) (P15289 whole entry, looked up): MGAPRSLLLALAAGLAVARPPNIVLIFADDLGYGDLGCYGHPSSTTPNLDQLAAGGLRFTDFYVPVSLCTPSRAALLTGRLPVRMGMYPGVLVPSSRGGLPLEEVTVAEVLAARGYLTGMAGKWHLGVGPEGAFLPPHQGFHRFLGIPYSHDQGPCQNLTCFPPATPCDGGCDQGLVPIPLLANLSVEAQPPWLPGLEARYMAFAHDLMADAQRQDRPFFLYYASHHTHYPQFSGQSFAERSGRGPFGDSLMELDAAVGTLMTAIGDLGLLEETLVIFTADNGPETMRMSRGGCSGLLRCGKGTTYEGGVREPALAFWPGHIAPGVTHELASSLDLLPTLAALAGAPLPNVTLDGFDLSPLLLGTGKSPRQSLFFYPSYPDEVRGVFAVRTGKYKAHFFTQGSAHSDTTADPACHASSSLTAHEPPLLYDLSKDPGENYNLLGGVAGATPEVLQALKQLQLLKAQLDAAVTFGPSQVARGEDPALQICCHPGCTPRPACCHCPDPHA
T1 sequence (P35557 whole entry, looked up): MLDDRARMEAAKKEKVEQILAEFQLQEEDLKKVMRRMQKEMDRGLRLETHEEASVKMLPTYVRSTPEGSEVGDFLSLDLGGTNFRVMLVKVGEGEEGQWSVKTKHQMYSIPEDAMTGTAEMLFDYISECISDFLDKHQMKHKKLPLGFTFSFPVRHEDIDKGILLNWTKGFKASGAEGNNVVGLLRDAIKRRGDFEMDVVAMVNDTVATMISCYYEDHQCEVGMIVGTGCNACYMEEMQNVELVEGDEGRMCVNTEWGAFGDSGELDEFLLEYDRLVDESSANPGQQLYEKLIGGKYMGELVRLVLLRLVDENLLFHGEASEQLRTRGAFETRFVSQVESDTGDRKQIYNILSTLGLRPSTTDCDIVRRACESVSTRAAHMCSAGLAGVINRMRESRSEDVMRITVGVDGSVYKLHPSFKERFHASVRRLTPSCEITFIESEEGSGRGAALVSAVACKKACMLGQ
T1 sequence (Q14397 whole entry, looked up): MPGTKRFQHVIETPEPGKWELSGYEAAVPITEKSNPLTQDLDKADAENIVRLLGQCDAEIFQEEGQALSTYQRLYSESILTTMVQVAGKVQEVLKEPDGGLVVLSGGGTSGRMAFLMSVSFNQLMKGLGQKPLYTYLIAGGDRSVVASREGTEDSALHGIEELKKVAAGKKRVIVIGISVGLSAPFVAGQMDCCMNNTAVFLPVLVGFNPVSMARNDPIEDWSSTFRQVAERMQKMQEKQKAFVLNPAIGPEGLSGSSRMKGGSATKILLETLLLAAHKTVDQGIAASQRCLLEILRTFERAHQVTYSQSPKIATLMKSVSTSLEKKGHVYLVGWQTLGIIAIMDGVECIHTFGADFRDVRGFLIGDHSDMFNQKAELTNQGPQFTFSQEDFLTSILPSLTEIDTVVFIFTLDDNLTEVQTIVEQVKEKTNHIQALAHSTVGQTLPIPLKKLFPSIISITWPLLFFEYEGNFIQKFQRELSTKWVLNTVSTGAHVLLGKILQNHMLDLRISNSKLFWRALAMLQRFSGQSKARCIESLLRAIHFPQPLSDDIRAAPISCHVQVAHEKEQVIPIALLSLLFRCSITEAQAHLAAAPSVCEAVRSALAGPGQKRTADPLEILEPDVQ

Turning to `CO[C@H]1CC=C2CCN3CCC4=C(CC(=O)OC4)[C@]23C1`, the Potency result in assay [1], in assay [3] and in assay [4] was “inactive” each time. Further, the compound was classed as inactive in assay [2], in assay [5] and in assay [6].

Consider `Clc1cc(I)cc(Cl)c1NC1=NCCN1`, for which the Potency entry in assay [1], in assay [3] and in assay [4] was “inactive” each time. Moreover, the call in assay [2], in assay [7], in assay [5] and in assay [6] was inactive.

For the compound `CCN(CCCl)Cc1ccccc1Br`, the Potency result in assay [1], in assay [3] and in assay [4] was “inactive” in each case. For the same compound, the compound was called inactive in assay [2], in assay [7], in assay [5] and in assay [6].

As for `C=CCN1C[C@@H](C)N([C@H](c2ccc(C(=O)N(CC)CC)cc2)c2cccc(OC)c2)C[C@@H]1C`, the Potency result in assay [1], in assay [3] and in assay [4] was “inactive” in each case. The result in assay [2], in assay [7], in assay [5] and in assay [6] was inactive.

With `CN(N=O)c1cc(O)ccc1O`, the Potency entry in assay [1], in assay [3] and in assay [4] was “inactive” each time. Further, the call in assay [2], in assay [7], in assay [5] and in assay [6] was inactive.

Consider `N[C@@]1(C(=O)O)CC[C@@H](C(=O)O)C1`, for which the Potency result in assay [1], in assay [3] and in assay [4] was “inactive” throughout. Moreover, the compound was classed as inactive in assay [2], in assay [7], in assay [5] and in assay [6].

`O=S1(=O)N(CCN2CC=C(c3c[nH]c4cc(F)ccc34)CC2)c2cccc3c2N1CCC3`: the Potency result in assay [1], in assay [3] and in assay [4] was “inactive” throughout. Besides, the compound was called inactive in assay [2], in assay [7], in assay [5] and in assay [6].

On to `c1ccc2cc(CC3=NCCN3)ccc2c1`, for which the Potency result in assay [1], in assay [3] and in assay [4] was “inactive” each time. In addition, the outcome in assay [2], in assay [5] and in assay [6] was inactive.

In the case of `OC1CCCCC1N1CCC(c2ccccc2)CC1` (stereo not drawn), the Potency entry in assay [1], in assay [3] and in assay [4] was “inactive” each time. Also, the call in assay [2], in assay [5] and in assay [6] was inactive.

With `CC(C)[C@@]1(NC(=O)[C@@H]2C[C@@H]3c4cccc5[nH]cc(c45)C[C@H]3N(C)C2)O[C@@]2(O)[C@@H]3CCCN3C(=O)[C@H](Cc3ccccc3)N2C1=O`, the Potency result in assay [1], in assay [3] and in assay [4] was “inactive” throughout. Besides, the compound was called inactive in assay [2], in assay [7], in assay [5] and in assay [6].

Consider `C[C@H](N)CN1CCc2ccc(Br)cc21`, for which the Potency result in assay [1], in assay [3] and in assay [4] was “inactive” each time. Besides, the compound was called inactive in assay [2], in assay [7], in assay [5] and in assay [6].

Consider `C#CCN[C@H](C)Cc1ccccc1`, for which the Potency entry in assay [1], in assay [3] and in assay [4] was “inactive” throughout. The compound was called inactive in assay [2], in assay [7], in assay [5] and in assay [6].

With `COc1ccc2c(c1)/C(=C/c1cnc[nH]1)C(=O)N2`, the Potency result in assay [1] and in assay [4] was “inactive” in each case. The Potency in assay [3] was 23.1 µM (active). The outcome in assay [7], in assay [5] and in assay [6] was inactive.

Regarding `NC(Cc1cc(O)c(O)cc1O)C(=O)O` (stereo not drawn), the Potency in assay [1] was 16.9 µM (active). The Potency entry in assay [3] and in assay [4] was “inactive” in each case. Also, the compound was called inactive in assay [7] and in assay [5].

For the compound `CCCN(CCC)CCc1c[nH]c2ccc(C(N)=O)cc12`, the Potency entry in assay [1], in assay [3] and in assay [4] was “inactive” throughout. The result in assay [5] and in assay [6] was inactive.

As to `CCCN1CC[C@@H]2c3cc(O)ccc3CC[C@@H]21`, the Potency entry in assay [1], in assay [3] and in assay [4] was “inactive” each time. Also, the compound was classed as inactive in assay [7], in assay [5] and in assay [6].

As to `CC(Cc1ccc(OCC(=O)O)cc1)NCC(O)c1cccc(Cl)c1` (stereo not drawn), the Potency result in assay [1], in assay [3] and in assay [4] was “inactive” throughout. The call in assay [7], in assay [5] and in assay [6] was inactive.

Regarding `C[C@]12Cc3cn4c(nc3C=C1CCC1C2CC[C@@]2(C)[C@H]1CC[C@@]2(O)C#N)nc1ccccc14` (stereo partly drawn), the Potency result in assay [1] and in assay [4] was “inactive” throughout. For the same compound, the compound was classed as inactive in assay [2], in assay [5] and in assay [6].

With `C[Se]C[C@H](N)C(=O)O`, the Potency entry in assay [1], in assay [3] and in assay [4] was “inactive” in each case. Besides, the result in assay [2], in assay [5] and in assay [6] was inactive.

For the compound `Ic1ccccc1CNC1C2CCN(CC2)C1C(c1ccccc1)c1ccccc1` (stereo not drawn), the Potency entry in assay [1], in assay [3] and in assay [4] was “inactive” throughout. The outcome in assay [5] and in assay [6] was inactive.

Regarding `C[C@@H]1O[C@H](C[N+](C)(C)C)CS1`, the Potency entry in assay [1], in assay [3] and in assay [4] was “inactive” in each case. The outcome in assay [7], in assay [5] and in assay [6] was inactive.

As for `CN1CCc2cccc(Cl)c2CC1`, the Potency entry in assay [1], in assay [3] and in assay [4] was “inactive” in each case. Also, the compound was classed as inactive in assay [7], in assay [5] and in assay [6].

Take `CN1C2CCC1CC(OC(c1ccccc1)c1ccccc1N)C2` (stereo not drawn): the Potency result in assay [1], in assay [3] and in assay [4] was “inactive” throughout. In addition, the call in assay [7], in assay [5] and in assay [6] was inactive.

For the compound `CC(=O)c1c(O)c(C)c(O)c(Cc2c(O)c3c(c(C(=O)/C=C/c4ccccc4)c2O)OC(C)(C)C=C3)c1O`, the Potency result in assay [1], in assay [3] and in assay [4] was “inactive” in each case. For the same compound, the outcome in assay [2], in assay [5] and in assay [6] was inactive.

Consider `OCc1cnc[nH]1`, for which the Potency entry in assay [1], in assay [3] and in assay [4] was “inactive” throughout. Besides, the compound was called inactive in assay [7], in assay [5] and in assay [6].

Take `C=CCN(C1=NCCN1)c1c(Cl)cccc1Cl`: the Potency result in assay [1], in assay [3] and in assay [4] was “inactive” throughout. For the same compound, the call in assay [2], in assay [5] and in assay [6] was inactive.

With `CCS(=O)(=O)Nc1cccc(C(=C2CCCCC2)c2cnc[nH]2)c1`, the Potency result in assay [1], in assay [3] and in assay [4] was “inactive” each time. The call in assay [2], in assay [5] and in assay [6] was inactive.

As for `CCCn1c(=O)c2[nH]c(C3CCCC3)nc2n(CCCOC(=O)c2ccc(S(=O)(=O)F)cc2)c1=O`, the Potency result in assay [1], in assay [3] and in assay [4] was “inactive” in each case. The result in assay [5] and in assay [6] was inactive.

For `c1ccc2c(N3CCNCC3)cccc2c1`, the Potency result in assay [1], in assay [3] and in assay [4] was “inactive” throughout. Also, the compound was classed as inactive in assay [2], in assay [5] and in assay [6].
